Columns and labels:
[1] = biological target: Sphingosine kinase 1 (Homo sapiens) (UniProt Q9NYA1); conditions: at 1 µM;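 also: mean SPHK1 inhibition value reported from the GSK PKIS kinase panel screen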
[2] = biological target: T1, Sphingosine kinase 2 (Homo sapiens) (UniProt Q9NRA0); conditions: at 0.1 µM
T1 sequence (whole entry): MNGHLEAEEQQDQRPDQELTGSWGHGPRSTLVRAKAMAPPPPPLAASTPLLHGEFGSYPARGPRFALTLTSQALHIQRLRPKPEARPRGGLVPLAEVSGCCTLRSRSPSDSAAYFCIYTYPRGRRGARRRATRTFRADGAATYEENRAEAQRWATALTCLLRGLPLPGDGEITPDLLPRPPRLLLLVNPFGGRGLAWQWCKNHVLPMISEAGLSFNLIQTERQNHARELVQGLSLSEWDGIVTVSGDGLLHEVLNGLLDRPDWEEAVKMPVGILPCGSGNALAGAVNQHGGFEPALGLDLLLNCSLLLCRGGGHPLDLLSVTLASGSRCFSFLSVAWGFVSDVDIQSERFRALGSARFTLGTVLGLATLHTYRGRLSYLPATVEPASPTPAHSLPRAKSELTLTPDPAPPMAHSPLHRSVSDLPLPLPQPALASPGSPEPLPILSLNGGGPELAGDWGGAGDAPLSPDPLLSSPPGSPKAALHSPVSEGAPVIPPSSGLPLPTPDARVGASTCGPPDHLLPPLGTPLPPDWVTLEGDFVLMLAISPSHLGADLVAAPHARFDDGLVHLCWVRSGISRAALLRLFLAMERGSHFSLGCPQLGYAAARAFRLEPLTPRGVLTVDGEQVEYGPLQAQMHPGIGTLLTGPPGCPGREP

[3] = biological target: T1, Sphingosine kinase 2 (Homo sapiens); conditions: at 1 µM
[4] = biological target: Casein kinase II subunit alpha (Homo sapiens) (UniProt P68400); conditions: at 0.1 µM
Chain of Casein kinase II subunit alpha (Homo sapiens) (P68400 whole entry, looked up): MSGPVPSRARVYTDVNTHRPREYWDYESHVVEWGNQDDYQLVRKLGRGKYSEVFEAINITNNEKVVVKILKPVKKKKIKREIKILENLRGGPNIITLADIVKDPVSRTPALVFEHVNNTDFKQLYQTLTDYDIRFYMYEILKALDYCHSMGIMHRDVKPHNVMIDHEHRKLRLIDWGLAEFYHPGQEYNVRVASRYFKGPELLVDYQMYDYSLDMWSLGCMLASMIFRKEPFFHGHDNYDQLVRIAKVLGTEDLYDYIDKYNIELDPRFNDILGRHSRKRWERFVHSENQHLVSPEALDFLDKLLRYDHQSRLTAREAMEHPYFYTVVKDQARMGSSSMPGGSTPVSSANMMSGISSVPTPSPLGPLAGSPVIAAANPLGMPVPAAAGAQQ

[5] = biological target: Casein kinase II subunit alpha (Homo sapiens) (UniProt P68400); conditions: at 1 µM
[6] = biological target: T2, Inhibitor of nuclear factor kappa-B kinase subunit alpha (Homo sapiens) (UniProt O15111); conditions: at 0.1 µM
T2 sequence (whole entry): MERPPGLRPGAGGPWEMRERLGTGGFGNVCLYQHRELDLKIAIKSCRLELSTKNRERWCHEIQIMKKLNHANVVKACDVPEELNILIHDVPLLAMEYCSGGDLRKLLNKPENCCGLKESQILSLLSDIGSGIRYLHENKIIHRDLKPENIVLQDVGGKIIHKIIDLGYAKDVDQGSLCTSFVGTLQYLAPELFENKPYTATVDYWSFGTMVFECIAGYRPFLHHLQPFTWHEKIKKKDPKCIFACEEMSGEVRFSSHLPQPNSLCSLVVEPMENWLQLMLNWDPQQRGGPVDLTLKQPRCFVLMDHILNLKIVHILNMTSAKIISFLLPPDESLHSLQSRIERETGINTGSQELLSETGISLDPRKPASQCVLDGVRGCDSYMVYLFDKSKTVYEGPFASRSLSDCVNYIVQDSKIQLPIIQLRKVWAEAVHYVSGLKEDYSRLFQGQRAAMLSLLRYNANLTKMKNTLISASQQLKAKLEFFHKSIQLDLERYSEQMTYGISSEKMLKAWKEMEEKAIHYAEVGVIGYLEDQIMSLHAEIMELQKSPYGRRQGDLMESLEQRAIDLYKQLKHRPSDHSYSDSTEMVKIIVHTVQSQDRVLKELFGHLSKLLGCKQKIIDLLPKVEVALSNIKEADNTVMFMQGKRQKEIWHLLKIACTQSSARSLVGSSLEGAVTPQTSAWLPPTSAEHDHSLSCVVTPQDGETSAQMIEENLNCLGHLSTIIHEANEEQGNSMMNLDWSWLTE

[7] = biological target: T2, Inhibitor of nuclear factor kappa-B kinase subunit alpha (Homo sapiens); conditions: at 1 µM
[8] = biological target: T3, Inhibitor of nuclear factor kappa-B kinase subunit beta (Homo sapiens) (UniProt O14920); conditions: at 0.1 µM
T3 sequence (whole entry): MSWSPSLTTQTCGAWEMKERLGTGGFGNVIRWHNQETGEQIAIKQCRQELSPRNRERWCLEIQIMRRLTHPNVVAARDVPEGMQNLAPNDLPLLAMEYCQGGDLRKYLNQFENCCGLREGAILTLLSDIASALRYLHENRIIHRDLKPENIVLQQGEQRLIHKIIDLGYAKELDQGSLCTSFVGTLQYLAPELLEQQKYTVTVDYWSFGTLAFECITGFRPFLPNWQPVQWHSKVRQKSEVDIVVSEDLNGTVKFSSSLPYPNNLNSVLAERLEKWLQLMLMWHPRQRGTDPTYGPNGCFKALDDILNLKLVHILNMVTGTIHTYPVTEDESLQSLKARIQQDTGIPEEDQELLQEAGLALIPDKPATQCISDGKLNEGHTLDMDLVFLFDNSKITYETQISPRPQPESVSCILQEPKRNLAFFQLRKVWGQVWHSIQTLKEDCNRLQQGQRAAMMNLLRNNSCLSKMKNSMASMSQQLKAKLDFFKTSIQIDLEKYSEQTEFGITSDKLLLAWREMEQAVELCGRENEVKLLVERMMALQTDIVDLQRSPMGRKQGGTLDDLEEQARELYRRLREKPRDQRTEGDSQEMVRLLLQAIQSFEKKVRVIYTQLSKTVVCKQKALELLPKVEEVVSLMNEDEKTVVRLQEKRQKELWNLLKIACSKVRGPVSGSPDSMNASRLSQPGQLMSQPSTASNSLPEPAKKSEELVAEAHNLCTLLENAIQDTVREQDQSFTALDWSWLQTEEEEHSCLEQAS

[9] = biological target: T3, Inhibitor of nuclear factor kappa-B kinase subunit beta (Homo sapiens); conditions: at 1 µM
[10] = biological target: T4, Inhibitor of nuclear factor kappa-B kinase subunit epsilon (Homo sapiens) (UniProt Q14164); conditions: at 0.1 µM
T4 sequence (whole entry): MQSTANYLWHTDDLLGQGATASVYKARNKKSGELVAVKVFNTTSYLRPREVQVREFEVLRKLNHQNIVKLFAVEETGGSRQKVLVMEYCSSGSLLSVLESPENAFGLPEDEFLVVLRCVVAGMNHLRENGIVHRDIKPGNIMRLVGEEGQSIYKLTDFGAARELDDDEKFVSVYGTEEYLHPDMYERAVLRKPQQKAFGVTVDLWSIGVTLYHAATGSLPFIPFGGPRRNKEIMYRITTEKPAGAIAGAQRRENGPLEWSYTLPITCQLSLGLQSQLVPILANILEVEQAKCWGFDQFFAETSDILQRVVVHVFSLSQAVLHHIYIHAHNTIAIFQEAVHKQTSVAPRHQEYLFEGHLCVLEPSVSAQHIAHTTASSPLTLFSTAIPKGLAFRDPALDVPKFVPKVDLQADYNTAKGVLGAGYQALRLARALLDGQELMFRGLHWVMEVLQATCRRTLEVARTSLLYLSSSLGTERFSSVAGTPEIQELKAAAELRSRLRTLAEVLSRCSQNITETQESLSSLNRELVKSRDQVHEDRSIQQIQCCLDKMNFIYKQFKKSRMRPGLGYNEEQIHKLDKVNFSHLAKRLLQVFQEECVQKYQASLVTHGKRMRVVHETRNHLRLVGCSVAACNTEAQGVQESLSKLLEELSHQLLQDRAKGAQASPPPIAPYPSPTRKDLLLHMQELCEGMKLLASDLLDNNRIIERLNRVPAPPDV

[11] = biological target: T4, Inhibitor of nuclear factor kappa-B kinase subunit epsilon (Homo sapiens); conditions: at 1 µM
[12] = biological target: T5, Serine/threonine-protein kinase Nek1 (Homo sapiens) (UniProt Q96PY6); conditions: at 0.1 µM
T5 sequence (whole entry): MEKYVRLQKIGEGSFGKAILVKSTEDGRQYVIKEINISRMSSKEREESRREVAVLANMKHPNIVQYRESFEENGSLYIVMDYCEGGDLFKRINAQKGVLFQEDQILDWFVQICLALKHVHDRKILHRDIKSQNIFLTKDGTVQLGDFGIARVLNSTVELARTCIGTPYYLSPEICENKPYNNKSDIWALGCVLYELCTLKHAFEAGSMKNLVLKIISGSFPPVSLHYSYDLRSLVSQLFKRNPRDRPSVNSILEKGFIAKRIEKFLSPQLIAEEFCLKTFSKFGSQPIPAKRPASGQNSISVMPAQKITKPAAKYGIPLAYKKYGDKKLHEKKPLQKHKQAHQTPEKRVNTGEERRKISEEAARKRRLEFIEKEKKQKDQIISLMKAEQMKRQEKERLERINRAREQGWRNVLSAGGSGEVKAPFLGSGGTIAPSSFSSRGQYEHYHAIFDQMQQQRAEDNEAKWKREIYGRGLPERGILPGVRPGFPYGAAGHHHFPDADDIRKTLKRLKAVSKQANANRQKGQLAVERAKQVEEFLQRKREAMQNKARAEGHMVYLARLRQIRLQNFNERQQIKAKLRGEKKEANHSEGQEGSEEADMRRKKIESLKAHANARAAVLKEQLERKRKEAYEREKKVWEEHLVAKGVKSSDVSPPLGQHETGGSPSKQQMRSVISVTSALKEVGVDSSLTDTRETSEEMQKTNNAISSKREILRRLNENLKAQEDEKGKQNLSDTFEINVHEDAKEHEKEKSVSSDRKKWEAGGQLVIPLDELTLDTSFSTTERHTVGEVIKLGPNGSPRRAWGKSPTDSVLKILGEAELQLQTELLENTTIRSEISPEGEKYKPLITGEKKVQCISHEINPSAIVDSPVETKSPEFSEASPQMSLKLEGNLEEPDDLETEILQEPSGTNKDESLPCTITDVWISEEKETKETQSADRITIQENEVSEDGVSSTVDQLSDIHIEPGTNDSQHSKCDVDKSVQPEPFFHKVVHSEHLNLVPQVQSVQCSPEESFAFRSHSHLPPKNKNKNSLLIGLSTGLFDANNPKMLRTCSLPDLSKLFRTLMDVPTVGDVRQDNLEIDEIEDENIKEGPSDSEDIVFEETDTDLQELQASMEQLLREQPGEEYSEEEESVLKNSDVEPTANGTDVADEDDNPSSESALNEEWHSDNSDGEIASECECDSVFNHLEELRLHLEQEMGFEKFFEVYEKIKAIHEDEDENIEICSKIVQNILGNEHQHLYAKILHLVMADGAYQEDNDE

[13] = biological target: T5, Serine/threonine-protein kinase Nek1 (Homo sapiens); conditions: at 1 µM
[14] = biological target: T6, Serine/threonine-protein kinase Nek2 (Homo sapiens) (UniProt P51955); conditions: at 0.1 µM
T6 sequence (whole entry): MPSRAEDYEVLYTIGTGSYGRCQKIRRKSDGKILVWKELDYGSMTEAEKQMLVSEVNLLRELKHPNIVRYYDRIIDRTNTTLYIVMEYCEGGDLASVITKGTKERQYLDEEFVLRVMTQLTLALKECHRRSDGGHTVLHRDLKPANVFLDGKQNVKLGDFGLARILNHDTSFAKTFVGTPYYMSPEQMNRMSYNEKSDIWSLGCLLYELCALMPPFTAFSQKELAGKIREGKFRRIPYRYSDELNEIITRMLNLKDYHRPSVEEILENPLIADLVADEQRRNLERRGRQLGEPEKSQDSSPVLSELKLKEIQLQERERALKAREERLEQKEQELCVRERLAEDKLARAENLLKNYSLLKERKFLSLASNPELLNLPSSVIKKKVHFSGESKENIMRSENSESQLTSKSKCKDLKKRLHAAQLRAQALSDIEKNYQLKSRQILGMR

[15] = biological target: T6, Serine/threonine-protein kinase Nek2 (Homo sapiens); conditions: at 1 µM
[16] = biological target: Serine/threonine-protein kinase Nek6 (Homo sapiens) (UniProt Q9HC98); conditions: at 0.1 µM
Chain of Serine/threonine-protein kinase Nek6 (Homo sapiens) (Q9HC98 whole entry): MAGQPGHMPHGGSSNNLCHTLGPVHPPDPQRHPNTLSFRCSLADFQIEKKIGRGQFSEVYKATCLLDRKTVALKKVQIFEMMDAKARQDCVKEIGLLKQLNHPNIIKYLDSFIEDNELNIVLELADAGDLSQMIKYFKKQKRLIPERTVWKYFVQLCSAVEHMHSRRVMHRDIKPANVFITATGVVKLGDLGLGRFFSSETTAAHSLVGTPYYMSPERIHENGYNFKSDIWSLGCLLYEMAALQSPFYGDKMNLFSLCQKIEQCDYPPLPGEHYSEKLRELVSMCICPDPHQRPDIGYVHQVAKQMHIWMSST

[17] = biological target: Serine/threonine-protein kinase Nek6 (Homo sapiens) (UniProt Q9HC98); conditions: at 1 µM
[18] = biological target: Serine/threonine-protein kinase Nek7 (Homo sapiens) (UniProt Q8TDX7); conditions: at 0.1 µM
Chain of Serine/threonine-protein kinase Nek7 (Homo sapiens) (Q8TDX7 whole entry, looked up): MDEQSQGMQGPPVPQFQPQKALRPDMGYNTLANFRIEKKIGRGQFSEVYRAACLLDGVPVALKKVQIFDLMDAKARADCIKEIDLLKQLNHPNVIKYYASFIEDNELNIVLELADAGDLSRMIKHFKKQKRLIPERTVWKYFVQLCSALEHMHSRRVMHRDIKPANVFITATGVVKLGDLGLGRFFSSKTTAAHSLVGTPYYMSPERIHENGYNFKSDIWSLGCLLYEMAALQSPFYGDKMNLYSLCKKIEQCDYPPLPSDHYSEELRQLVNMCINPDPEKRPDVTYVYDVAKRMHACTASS

[19] = biological target: Serine/threonine-protein kinase Nek7 (Homo sapiens) (UniProt Q8TDX7); conditions: at 1 µM
[20] = biological target: T7, Serine/threonine-protein kinase Nek9 (Homo sapiens) (UniProt Q8TD19); conditions: at 0.1 µM;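 also: reported value is the mean percent inhibition of NEK9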
T7 sequence (whole entry): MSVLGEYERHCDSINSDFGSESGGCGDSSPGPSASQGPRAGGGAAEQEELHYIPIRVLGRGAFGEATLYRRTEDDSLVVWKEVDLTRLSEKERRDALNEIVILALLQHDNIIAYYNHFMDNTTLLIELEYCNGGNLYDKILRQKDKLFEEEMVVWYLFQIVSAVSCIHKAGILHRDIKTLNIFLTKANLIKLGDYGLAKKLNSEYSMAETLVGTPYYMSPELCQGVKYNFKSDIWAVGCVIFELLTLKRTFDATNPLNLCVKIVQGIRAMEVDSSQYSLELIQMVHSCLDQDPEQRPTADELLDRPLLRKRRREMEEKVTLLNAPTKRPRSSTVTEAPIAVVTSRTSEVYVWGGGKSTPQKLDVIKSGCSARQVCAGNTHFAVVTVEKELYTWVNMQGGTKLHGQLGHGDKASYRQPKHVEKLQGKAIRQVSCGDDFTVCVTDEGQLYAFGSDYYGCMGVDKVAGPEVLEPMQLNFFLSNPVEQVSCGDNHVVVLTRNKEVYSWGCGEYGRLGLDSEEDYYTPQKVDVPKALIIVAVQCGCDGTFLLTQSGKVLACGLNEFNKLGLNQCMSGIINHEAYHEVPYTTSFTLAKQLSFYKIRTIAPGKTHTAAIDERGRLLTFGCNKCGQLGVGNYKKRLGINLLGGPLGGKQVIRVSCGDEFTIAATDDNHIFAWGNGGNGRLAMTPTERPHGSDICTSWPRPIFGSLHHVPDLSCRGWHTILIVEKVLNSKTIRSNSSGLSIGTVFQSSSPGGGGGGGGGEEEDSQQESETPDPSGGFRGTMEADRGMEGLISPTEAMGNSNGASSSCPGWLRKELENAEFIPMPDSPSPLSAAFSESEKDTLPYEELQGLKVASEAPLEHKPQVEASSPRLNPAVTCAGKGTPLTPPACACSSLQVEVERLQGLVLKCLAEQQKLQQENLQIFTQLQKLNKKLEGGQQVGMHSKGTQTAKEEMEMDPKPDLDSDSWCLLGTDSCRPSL

Chain of Sphingosine kinase 1 (Homo sapiens) (Q9NYA1 whole entry): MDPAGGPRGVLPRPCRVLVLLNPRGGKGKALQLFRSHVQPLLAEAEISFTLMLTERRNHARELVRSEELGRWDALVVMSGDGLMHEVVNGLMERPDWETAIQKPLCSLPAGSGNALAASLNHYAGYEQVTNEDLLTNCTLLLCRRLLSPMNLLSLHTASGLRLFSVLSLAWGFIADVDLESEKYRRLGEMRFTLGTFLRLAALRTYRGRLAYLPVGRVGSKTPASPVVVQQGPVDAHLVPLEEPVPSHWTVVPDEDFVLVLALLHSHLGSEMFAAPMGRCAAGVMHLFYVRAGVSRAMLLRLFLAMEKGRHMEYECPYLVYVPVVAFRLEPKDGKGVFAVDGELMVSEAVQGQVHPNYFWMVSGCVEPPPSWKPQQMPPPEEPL

SMILES | inhibition [1] [%] | inhibition [2] [%] | inhibition [3] [%] | inhibition [4] [%] | inhibition [5] [%] | inhibition [6] [%] | inhibition [7] [%] | inhibition [8] [%] | inhibition [9] [%] | inhibition [10] [%] | inhibition [11] [%] | inhibition [12] [%] | inhibition [13] [%] | inhibition [14] [%] | inhibition [15] [%] | inhibition [16] [%] | inhibition [17] [%] | inhibition [18] [%] | inhibition [19] [%] | inhibition [20] [%]
COc1ccc(COc2ccc(Cc3cnc(N)nc3N)cc2OC)cc1 | -2.38 | 0.09 | -0.88 | -2.39 | -8.59 | 2.25 | -7.71 | -1.1 | -1.34 | -1.79 | -2.21 | 1.41 | 1.56 | -0.14 | -1.4 | -0.54 | -3.71 | 2.81 | 1.75 | 0.22
CC(=O)Nc1cccc(C#Cc2cncnc2Nc2ccc(OCc3cccc(F)c3)c(Cl)c2)n1 | 0.51 | 1.73 | -0.13 | 2.14 | 9.24 | 2.26 | -1.99 | -3.08 | 2.94 | 2.95 | 1.53 | -2.25 | 1.58 | -2.96 | -1.9 | 1.43 | 4.26 | -4.17 | -3.8 | 0.45

— ChEMBL document CHEMBL1961873, “Compounds: GSK PKIS; Assays: Nanosyn kinase panel” (2012)
